Laboratory results as given in PubChem BioAssay AID652197 (Broad Institute, 2013).
Where “and” joins values, the source holds several entries; their conditions need not be identical. Identical values can stand only once. Among all 340,000 compounds or so, about 500 (0.15%) were called active. What follows is part of a selection rich in actives, with near analogues and random picks from the rest. Unmarked numbers belong to inactive results.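 The calls were made as follows: active = mean replicate inhibition of at least 30%, or all replicates individually reaching that 30% level; inactive = mean below 30% and not every replicate reaching it.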

target: Endoplasmic reticulum aminopeptidase 1 (Homo sapiens) (UniProt Q9NZ08); assay: human ERAP1 aminopeptidase inhibitors, primary screen, biochemical, single point, plate reader (AID 652197); conditions: recombinant ERAP1, Leu-AMC fluorescence, 60 min; at 10.7 µM; stronger effect = higher value;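 also: 0% = neutral control wells and 100% = L-leucinethiol positive control wells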
Sequence (Q9NZ08 whole entry, looked up): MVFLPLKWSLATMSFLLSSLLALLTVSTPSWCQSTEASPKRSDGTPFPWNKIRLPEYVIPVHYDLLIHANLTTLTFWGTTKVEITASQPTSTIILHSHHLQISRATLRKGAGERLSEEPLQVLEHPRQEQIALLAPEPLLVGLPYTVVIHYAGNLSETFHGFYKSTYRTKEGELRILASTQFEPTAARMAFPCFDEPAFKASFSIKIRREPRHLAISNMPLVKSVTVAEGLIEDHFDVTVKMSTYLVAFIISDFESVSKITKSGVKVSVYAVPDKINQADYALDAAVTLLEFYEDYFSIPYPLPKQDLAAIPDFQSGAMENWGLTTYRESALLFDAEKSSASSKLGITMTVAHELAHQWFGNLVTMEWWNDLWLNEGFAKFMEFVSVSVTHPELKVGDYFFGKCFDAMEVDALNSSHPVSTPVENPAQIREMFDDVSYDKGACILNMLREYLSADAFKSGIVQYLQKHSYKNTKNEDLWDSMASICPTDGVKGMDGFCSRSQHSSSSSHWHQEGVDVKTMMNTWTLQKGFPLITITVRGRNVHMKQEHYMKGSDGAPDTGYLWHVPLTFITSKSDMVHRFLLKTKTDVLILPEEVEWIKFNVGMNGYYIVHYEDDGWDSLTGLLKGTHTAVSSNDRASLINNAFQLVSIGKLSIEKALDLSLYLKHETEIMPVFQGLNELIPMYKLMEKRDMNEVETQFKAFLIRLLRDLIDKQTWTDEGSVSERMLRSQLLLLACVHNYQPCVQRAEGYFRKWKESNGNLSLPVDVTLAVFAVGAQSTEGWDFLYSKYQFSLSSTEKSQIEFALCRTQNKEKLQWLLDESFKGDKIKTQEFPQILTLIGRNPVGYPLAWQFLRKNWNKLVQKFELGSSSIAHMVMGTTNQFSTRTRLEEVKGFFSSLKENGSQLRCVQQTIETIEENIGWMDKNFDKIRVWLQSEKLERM

SMILES	inhibition
O=C(Nc1ccccc1F)N[C@@H]1CC[C@@H](CCNC(=O)C2CC2)O[C@H]1CO	-0.77%
Cc1ccc(CNC(=O)COC(=O)C2CCC2)cc1	1.31%
O=C(OCC(=O)N1CCN(C(=O)c2ccco2)CC1)c1cccc(O)c1	-0.23%
CO[C@@H]1CC[C@@H]2CCOc3c(C#N)cccc3C(=O)N(C)C[C@@H](OC)[C@@H](C)C(=O)N(C)C[C@H]1O2	-3.74%
Cc1cc(=O)oc2c3c(cc(OCC(=O)N[C@H](C(=O)O)c4ccccc4)c12)OC(C)(C)CC3	15.5%
CC(C)NC(=O)N[C@H]1CC[C@@H](CC(=O)NCc2ccc(Oc3ccccc3)cc2)O[C@@H]1CO	-0.517%
COc1ccccc1S(=O)(=O)N1C[C@@H]2N[C@H](C1)C2c1ccc(-c2cccc(C)c2)cc1 (some centres not stated)	4.06% and 6.11%
CCCC#Cc1ccc([C@@H]2[C@@H](CO)N3C(=O)CN(C(=O)Nc4cccc(F)c4)C[C@H]23)cc1	-1.93%
O=C(CN1C(=O)NC2(CCCCC2)C1=O)N1CCN(C(=O)c2cccs2)CC1	37.4% (active)
O=C(C[C@@H]1C=C[C@H](NC(=O)Nc2ccccc2F)[C@H](CO)O1)NCc1ccc(F)cc1	-4.09%
CCCNC(=O)Nc1ccc2c(c1)OC[C@H](C)N(CCC(F)(F)F)C[C@H](C)[C@@H](OC)CN(C)C2=O	1.36%
O=C(N[C@H]1C=C[C@@H](CC(=O)N2CCc3ccccc3C2)O[C@@H]1CO)C1CCOCC1	-0.073%
C[C@@H]1CCCCO[C@H](CN(C)C(=O)c2ccccc2)[C@H](C)CN([C@@H](C)CO)C(=O)c2cc(NC(=O)Nc3ccc4c(c3)OCO4)ccc2O1	-5.55%
COc1ccccc1S(=O)(=O)N[C@@H]1CC[C@H](CC(=O)N2CCOCC2)O[C@@H]1CO	-0.783%
CN(C)C(=O)c1cccc(-c2ccc([C@H]3[C@H]4CN(C(=O)Cc5ccccc5)CC(=O)N4[C@H]3CO)cc2)c1	1.83%
O=C(Nc1ccc(F)cc1)N[C@H]1CC[C@H](CCn2cc(C3(O)CCCC3)nn2)O[C@@H]1CO	-1.65%
CO[C@@H]1CN(C)C(=O)c2cc(NC(=O)NC3CCCCC3)ccc2OC[C@@H](C)N(C(C)=O)C[C@H]1C	1.39%
COc1ccccc1CN1[C@H](CO)[C@@H](c2ccccc2)C12CN(C(=O)c1cnccn1)C2	0.797%
O=C(C[C@@H]1CC[C@@H]2[C@H](COC[C@H](O)CN2C(=O)c2ccncc2)O1)NCc1cc(F)cc(F)c1	-4.11%
COc1cccc(S(=O)(=O)N2[C@@H]3CNC[C@H]2C3c2ccc(-c3ccccc3OC)cc2)c1 (some centres not stated)	-1.91% and -0.285%
Cn1c(=O)[nH]c(=O)c2c1[nH]c(=S)n2Cc1ccccc1	30.6% (active)
O=C(CCN1CCCCC1)NCC[C@@H]1CC[C@H](NS(=O)(=O)c2cccc(Cl)c2)[C@H](CO)O1	-1.39%
Cc1ccc(COC(=O)CN2C(=O)NC3(CCCC3)C2=O)cc1	-3.32%

SMILES	inhibition
CN(C)C(=O)C[C@@H]1C[C@H]2c3cc(NC(=O)Nc4ccccc4F)ccc3O[C@H]2[C@@H](CO)O1	-1.15%
COc1ccc2c3c(n(C)c2c1)[C@@H](CO)N(C(=O)CN1CCOCC1)CC31CCN(C(=O)C2CC2)CC1	-0.976%
CN(C)C(=O)c1cccc(-c2ccc([C@H]3[C@@H](CO)N4C(=O)CN(C(=O)C5CC5)C[C@@H]34)cc2)c1	0.435%
COc1ccc2c3c(n(C)c2c1)[C@@H](CO)N(C(=O)Nc1cccc(F)c1)CC31CCN(Cc2nccs2)CC1	-1.39%
Cc1ccc(-c2ccccc2[C@H]2[C@@H](C#N)N(c3ncc(-c4ccccc4)s3)[C@@H]2CO)cc1	-2.75%
CCCNC(=O)Nc1ccc2c(c1)OC[C@H](C)N(C(=O)C1CCC1)C[C@H](C)[C@@H](OC)CN(C)C2=O	2.58%
Cc1noc(C)c1NC(=O)N(C)C[C@@H]1OCCCC[C@H](C)Oc2ccc(NS(=O)(=O)c3c(C)noc3C)cc2C(=O)N([C@@H](C)CO)C[C@@H]1C	-2.92%
CN(C)Cc1cn(CC[C@H]2CC[C@@H](NS(=O)(=O)c3ccccc3)[C@H](CO)O2)nn1	-0.48%
C[C@@H]1CCCCO[C@@H](CN(C)Cc2ccc3c(c2)OCO3)[C@@H](C)CN([C@@H](C)CO)C(=O)c2cc(NC(=O)C3CCCCC3)ccc2O1	-1.88%
Cc1noc(C)c1S(=O)(=O)N(C)C[C@H]1Oc2c(NC(=O)c3cnccn3)cccc2C(=O)N([C@H](C)CO)C[C@H]1C	5.55%
C[C@@H]1CCCCO[C@H](CN(C)C)[C@@H](C)CN([C@H](C)CO)C(=O)c2cc(N(C)C)ccc2O1	-1.68%
CO[C@H]1CN(C)C(=O)c2ccc(NC(=O)C3CC3)cc2OC[C@@H](C)N(C(=O)CN2CCOCC2)C[C@H]1C	5.08%
COc1ccc(CCn2c(=N)c(C(=O)NCC3CCCO3)cc3c(=O)n4cccc(C)c4nc32)cc1OC (configuration not stated)	1.75%
CS(=O)(=O)Nc1ccc2c(c1)[C@H]1C[C@H](CC(=O)NC3CCCC3)O[C@@H](CO)[C@H]1O2	-1.31%
O=C(C[C@H]1CC[C@H]2[C@@H](COC[C@@H](O)CN2Cc2nccs2)O1)NCc1ccccc1Cl	0.949%
C[C@H](CO)N1C[C@H](C)[C@H](CN(C)C(=O)Nc2ccc(C(F)(F)F)cc2)Oc2ccc(NS(=O)(=O)c3cn(C)cn3)cc2CC1=O	2.19%
CCCC#Cc1ccc([C@H]2[C@H]3CN(C(=O)c4cccnc4)CC(=O)N3[C@H]2CO)cc1	-1.39%
C/C=C/c1ccc([C@H]2[C@@H](CO)N(C(=O)CN(C)C)C23CN(C(=O)C2CCCC2)C3)cc1	-0.32%
C[C@@H]1CCCCO[C@H](CN(C)Cc2ccc(C(F)(F)F)cc2)[C@@H](C)CN([C@@H](C)CO)C(=O)c2cc(NC(=O)c3ccncc3)ccc2O1	-3.82%
O=C(CN1C(=O)NC2(CCCCCC2)C1=O)NCc1cccs1	-3.05%
O=C(NC1Cc2ccccc2C1)[C@H]1[C@H](CO)[C@H]2Cn3c(ccc(C4=CCCCC4)c3=O)[C@H]2N1CC1CC1	-5.27%
COc1ccc(CC2c3cc(OC)c(OC)cc3CC[N+]2(C)CCC(=O)OCCCCCOC(=O)CC[N+]2(C)CCc3cc(OC)c(OC)cc3C2Cc2ccc(OC)c(OC)c2)cc1OC (configuration not stated)	-5.26%
CCCc1cn(CC[C@@H]2CC[C@H](NS(=O)(=O)c3ccccc3Cl)[C@H](CO)O2)nn1	4.02%

SMILES	inhibition
C[C@@H](NC(=O)C[C@H]1C[C@@H]2c3cc(NC(=O)C4CCC4)ccc3O[C@@H]2[C@@H](CO)O1)c1ccccc1	-1.46%
O=C(c1cccc(F)c1)N1CC[C@@H]2[C@H](CO)Nc3ccc(-c4ccccc4)cc3[C@@H]21	-0.032%
CC(=O)N(C1=C(Cl)C(=O)c2ccccc2C1=O)c1ccc(C(=O)O)cc1	84.4% (active)
Cc1noc(C)c1C(=O)N(C)C[C@H]1OCc2ccccc2-c2c(n(C)c3ccccc23)C(=O)N([C@@H](C)CO)C[C@H]1C	-0.288%
CN(c1ccccc1)S(=O)(=O)c1cc(C(=O)OCC(=O)N2CCN(C(=O)c3ccco3)CC2)ccc1Cl	60.1% (active)
CCC(=O)N[C@H]1CC[C@@H](CC(=O)NCC2CC2)O[C@@H]1CO	-1.77%
O=C(C[C@@H]1C=C[C@H](NC(=O)CN2CCOCC2)[C@@H](CO)O1)NCc1cccc(F)c1	0.919%
O=C(NCC[C@@H]1CC[C@@H](NS(=O)(=O)c2ccc(Cl)cc2)[C@@H](CO)O1)c1ccccc1F	-2.75%
COc1ccc2sc(-c3ccc(N(C)C)cc3)c(C#CCO)c2c1	0.776%
COc1ccccc1C#Cc1ccc([C@@H]2[C@H](CO)N3CCCCN(CCC(F)(F)F)C[C@@H]23)cc1	-1.03%
COc1ccc(C(=O)NCc2nnc(SCC(=O)NC3=NCCS3)n2C)cc1	1.94%
CCC(=O)N1CCC2(CC1)CN(S(C)(=O)=O)[C@@H](CO)c1c2c2ccc(OC)cc2n1C	-0.517%
Cc1cc2c(nc1C)CCCN2C	56.4% (active)
CC(=O)N1Cc2cc(C(=O)NCc3cc(F)cc(F)c3)nc(-c3cccc(C4=CCCC4)c3)c2[C@@H]1CCO	3.25%
COc1cccc(NC(=O)N[C@H]2C=C[C@H](CC(=O)NCc3ccccn3)O[C@@H]2CO)c1	6.83%
COc1ccc(CN(C)C[C@H]2OCCCC[C@H](C)Oc3ccc(NS(=O)(=O)c4ccc(C)cc4)cc3C(=O)N([C@@H](C)CO)C[C@H]2C)cc1	0.631%
CC(C)NC(=O)N1[C@H](C(=O)N2CCc3ccccc3C2)[C@@H](CO)[C@@H]2Cn3c(cccc3=O)[C@@H]21	0.844%
C[C@H]1CCCCO[C@H](CN(C)C(=O)NC2CCCCC2)[C@@H](C)CN([C@@H](C)CO)C(=O)c2cc(NC(=O)Nc3ccc4c(c3)OCO4)ccc2O1	-0.479%
O=C(C[C@H]1CC[C@H]2[C@@H](COC[C@@H](O)CN2C(=O)Nc2ccc(C(F)(F)F)cc2)O1)NC1Cc2ccccc2C1	3.19%
Cc1ccc(S(=O)(=O)Nc2ccc3c(c2)C(=O)N([C@@H](C)CO)C[C@@H](C)[C@H](CN(C)C(=O)NC(C)C)OCCCC[C@H](C)O3)cc1	-4.09%
CC(C)NC(=O)N1CCCCN2[C@@H](CO)[C@@H](c3ccc(C#Cc4ccccc4)cc3)[C@@H]2C1	0.974%
